Screening results as filed in PubChem.
An excerpt weighted towards active compounds, which were near 1.2% of everything screened.
gsp agonist = agonists of gsp mutant (McCune-Albright syndrome). gsp mutant cells, cAMP HTRF, 30 min. Potency, µM (titrated, usually from 76.9 µM), for inactives: at the top dose activation (cAMP increase), usual class: activators. 340,000 compounds, 0.13% hits. AID 624287; active = well fitted activation curve with a large enough effect; inconclusive = small, poorly fitted or top-dose-only effect, or another doubt; inactive = no such curve, though single readings can be large or run the other way; cell line not stated here;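 note: phosphodiesterase inhibitor Ro 20-1724 added with compounds to block cAMP breakdown; potency is the fitted concentration of half-maximal effect; nearly all actives have a fitted effect of over 60% in size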
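Cells stably selected in G418 were plated at 2000/well, grown 16-24 hr, then given compounds in DMSO with the PDE inhibitor […] (300 uM solution added) for 30 min at 37C; cAMP was read by HTRF.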
TSHR antag = human thyrotropin receptor antagonism. 330,000 compounds, 0.2% hits. TSHR-expressing cells, TSH-stimulated cAMP HTRF, 2 h; stronger effect = lower value. AID 504810. P16473. activity change, negative = inhibition, % at 11.5 µM;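 active = activity change below a set negative limit, meaning inhibition stronger than a set level, cut at about -70% in these data; inconclusive = activity change between two set negative limits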; note: % is set by controls: 0 for no effect and ±100 for the full control effect
Target sequence (P16473 whole entry, looked up): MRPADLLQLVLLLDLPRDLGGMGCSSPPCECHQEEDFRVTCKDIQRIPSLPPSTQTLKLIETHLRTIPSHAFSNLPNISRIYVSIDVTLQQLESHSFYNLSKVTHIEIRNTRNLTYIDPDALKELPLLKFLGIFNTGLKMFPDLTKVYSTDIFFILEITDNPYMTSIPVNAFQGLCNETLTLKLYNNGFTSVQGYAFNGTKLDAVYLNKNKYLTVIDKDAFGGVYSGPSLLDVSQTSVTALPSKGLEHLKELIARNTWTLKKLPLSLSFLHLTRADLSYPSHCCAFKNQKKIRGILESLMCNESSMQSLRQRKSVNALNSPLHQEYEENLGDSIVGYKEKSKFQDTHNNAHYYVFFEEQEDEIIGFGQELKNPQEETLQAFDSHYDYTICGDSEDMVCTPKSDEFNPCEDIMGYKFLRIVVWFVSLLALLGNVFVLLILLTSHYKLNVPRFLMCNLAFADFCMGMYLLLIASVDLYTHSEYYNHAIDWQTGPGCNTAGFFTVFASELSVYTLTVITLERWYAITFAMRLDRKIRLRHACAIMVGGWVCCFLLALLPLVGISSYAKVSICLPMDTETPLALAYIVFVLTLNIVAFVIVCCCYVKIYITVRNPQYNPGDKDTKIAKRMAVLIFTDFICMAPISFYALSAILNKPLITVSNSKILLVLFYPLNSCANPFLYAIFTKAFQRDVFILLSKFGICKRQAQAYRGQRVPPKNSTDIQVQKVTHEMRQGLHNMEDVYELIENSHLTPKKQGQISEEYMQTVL
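TSHR-expressing cells were treated with compounds, then stimulated with TSH at EC80 (4nM final) for 2 hours at 37 deg C. Cellular cAMP was measured by HTRF competition between lysate cAMP and cAMP-d2 for a cryptate-labelled anti-cAMP antibody.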
uPA surface inh = cell surface uPA generation inhibition. cell surface uPA generation assay, qHTS. Potency, µM (highest dose often 38.3 µM), without a hit: at the top dose activity change, negative = inhibition, hits mostly inhibitors. 330,000 compounds, 0.31% hits. AID 540303; active = well fitted inhibition curve with a large enough effect; inconclusive = small, poorly fitted or top-dose-only effect; inactive = no such curve, though single readings can be large or run the other way; tested in mouse RAW 264.7 cells; note: potency is the fitted concentration of half-maximal effect; % is set by controls: 0 for no effect and ±100 for the full control effect; nearly all actives have a fitted effect of over 55% in size
CCT modulator = cytosolic chaperonin activity modulation. purified chaperonin ATPase assay, HTRF ADP detection, 30 min. activity change, % (test concentration not listed), hits read low. 360,000 compounds, 0.3% hits; in the data active = activity change below about -30%; note: % is set by controls: 0 for no effect and ±100 for the full control effect
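TRiC (40 or 20 nM final, by batch activity) in 30 mM Tris pH 7.4, 100 mM KCl, 5 mM MgCl2, 1 mM DTT was treated with compound at 76 uM single dose, then 10 uM ATP, 30 min at 37 °C. ADP was read by HTRF Transcreener.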
Mm-Cpn inhibitor = inhibitors of Methanococcus maripaludis chaperonin TRiC (MmCpn); purified Mm-Cpn ATPase, ADP Transcreener TR-FRET; Potency, µM (highest dose often 76.9 µM), for the others: at the highest dose activity, negative = inhibition, usual class: inhibitors; 330,000 compounds, 0.031% hits; AID 504842; active = well fitted inhibition curve with a large enough effect; inconclusive = small, poorly fitted or top-dose-only effect; note: potency is the fitted concentration of half-maximal effect; % is set by controls: 0 for no effect and ±100 for the full control effect; nearly all actives have a fitted effect of over 80% in size
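ATP (10 uM final) was added to archaeal chaperonin (25 nM final) after 10 min exposure to test compound at 37°C; after 30 min further incubation, ADP was detected by competitive TR-FRET.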
gsp antag = antagonists of gsp mutant (McCune-Albright syndrome); Potency, µM (highest dose often 76.9 µM), for inactives: top-dose activity change, negative = inhibition, most hits filed as inhibitors; 340,000 compounds, 0.4% hits; gsp-mutant cells, cAMP HTRF, 30 min; AID 624288; calls by dose curve; cell line not stated here;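 note: intracellular cAMP measured with PDE inhibitor Ro 20-1724 present during compound exposure; potency is the fitted concentration of half-maximal effect; % is set by controls: 0 for no effect and ±100 for the full control effect; nearly all actives have a fitted effect of over 65% in size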
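Cells, 2000/well, grown 16–24 h in DMEM 10% FBS with 0.5 mg/ml G418, then compounds plus […] (300 uM addition stock), 30 min at 37C. cAMP read by HTRF (cAMP-d2 and anti-cAMP antibody-K in lysis buffer) after 30 min RT.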
* marks the source's active call; other numbers are inactive results; ? = inconclusive; . = no result given; [ ] = another dose, or the depositor's remark.

SMILES | gsp agonist | TSHR antag | uPA surface inh | CCT modulator | Mm-Cpn inhibitor | gsp antag
Cc1cc(C2=CC(=O)C[C@H](c3ccc4c(c3)OCO4)C2)ccc1F | . | -21 | 10% | -10 | 0% | -9%
C=CCSc1nnc2c(n1)OC(c1c(C)[nH]n(-c3ccccc3)c1=O)Nc1ccccc1-2 (centres undefined) | 9% | -11 | 9% | -1 | 0% | 25µM*
COc1ccc(-c2ccc3c(c2)c(Sc2ccccc2)c(-c2cc(OC)cc(OC)c2)n3C)cc1 | . | . | . | 3 | . | .
CCOc1ccc2nc(N(Cc3ccccc3)C(=O)CCNC(C)=O)sc2c1 | 2%[15.4 µM] | -2 | -3% | -3 | 3% | -3%
S=c1[nH]nc(-c2ccc3ccccc3n2)n1-c1ccccc1 | ? | 6 | -2% | -69* | -7% | 0%
COc1cccc(NC(=O)CN(C)C(=O)c2cc(-c3ccc(F)cc3)nc3ccccc23)c1 | -18% | -11 | -23% | -1 | 0% | 40µM*
CSc1cccc(NC(=S)N(Cc2ccc(C)cc2)Cc2cccnc2)c1 | -2%[15.4 µM] | -8 | 8% | -2 | 0% | -5%
CCOc1ccc2[nH]cc(S(=O)(=O)c3ccc(F)cc3)c(=O)c2c1 | -24% | -18 | -20% | 0 | -1% | -17%
CCOc1ccc(NC(=O)c2ccccc2-c2ccccc2C(=O)O)cc1 | -6%[15.4 µM] | . | -7% | -2 | . | -4%
COc1ccc(C(=O)Nc2ccc(O)cc2C(=O)O)cc1 | 21% | 0 | -7% | 1 | 1% | 2%
C=CCSc1nsc(NC(=O)Nc2ccc(F)cc2)n1 | -19% | -82* | -18% | -2 | -1% | -35%
COc1ccccc1NS(=O)(=O)c1cn(C)cn1 | -24% | -14 | 14% | -53* | 1% | 12%
CC(=O)Nc1cc(C(=O)N2CCCC2)ccc1Sc1ccc(Cl)cc1 | 18% | -10 | . | 0 | -4% | 11µM*
Fc1ccc(CSc2ccc3nnc(-c4cccs4)n3n2)cc1 | 12% | 0 | -9% | -9 | -4% | 32µM*
COc1ccc(NC(=O)CN2C(=O)CSc3ccc(S(=O)(=O)N4CCCC4)cc32)cc1OC | 13% | -7 | 6% | -37* | 0% | -4%
COc1ccc(-c2csc(NC(=O)c3ccccc3NS(=O)(=O)c3ccc(C)cc3)n2)cc1 | ? | -82* | -3% | 1 | -21% | ?
COc1ccc(C(=O)N[C@H](C(=O)Nc2nc3ccccc3[nH]2)C(C)C)cc1 | -19%[15.4 µM] | 6 | -5% | -10 | 0% | -3%
Cc1nn(C)c(C)c1C1Nc2ccccc2C(=O)N1O (centres undefined) | 11% | 5 | -4% | 2 | 1% | 4%
CN(c1ccccc1)S(=O)(=O)c1cccc(NC(=O)c2ccc3ncsc3c2)c1 | -10%[15.4 µM] | -21 | -8% | 1 | 0% | 25µM*
O=C(c1ccc(Cl)cc1Cl)N1CCN(c2ccccn2)CC1 | 5%[15.4 µM] | 11 | -2% | -33* | 1% | 9%
O=C(CCS(=O)(=O)c1ccccc1)Nc1nc2cc3c(cc2s1)OCO3 | -3% | 2 | 2% | -1 | -5% | 50µM*
CC(=O)N1CCc2c(sc(NC(=O)c3ccc4c(c3)OCCO4)c2C#N)C1 | ? | -7 | 7.9µM* | 0 | ? | 23%
CCOC(=O)CNC(=O)CSc1nnc(-c2cccc(C)c2)n1-c1ccc(OC)cc1 | -5% | 12 | 5% | -5 | 1% | 6.3µM*
CN1CCN(c2cc(N3CCN(C(=O)c4ccco4)CC3)c3c4c(onc24)-c2ccccc2C3=O)CC1 | -34% | -19 | -7% | -1 | -10% | -23%
O=[N+]([O-])c1ccc(Nc2ccccc2)c2nonc12 | 17% | -5 | -8% | -2 | -3% | -21%
SMILES | gsp agonist | TSHR antag | uPA surface inh | CCT modulator | Mm-Cpn inhibitor | gsp antag
C[C@H](CO)N1C[C@H](C)[C@@H](CN(C)S(=O)(=O)c2ccc(Oc3ccccc3)nc2)OCc2cnnn2CCCC1=O | -46% | . | . | -1 | . | .
COCCCNC(=O)CSC1=Nc2ccccc2C2=NC(Cc3c[nH]c4ccccc34)C(=O)N12 (centres undefined) | 15%[15.4 µM] | 5 | 5% | -1 | -1% | 5%
CCOc1cc(C(=O)OC(C)C(=O)Nc2ncc(Cl)cc2Cl)ccc1OCC(=O)N1CCOCC1 (centres undefined) | -10% | -2 | 8.9µM* | -3 | -1% | 50µM*
COc1cccc([C@@H]2CC=C(C(=O)O)[C@H](c3ccc(F)cc3)N2S(=O)(=O)c2ccc(C)cc2)c1 | -1% | -4 | -5% | 0 | 0% | -9%
COc1cc(-c2nc3c4ccccc4nc(=S)n3[nH]2)cc(OC)c1OC | -3% | 15 | -5% | -37* | 1% | -19%
O=C1c2ccccc2CN1CCNC(=S)NC1CCCCC1 | 3%[15.4 µM] | -10 | 0% | 2 | 0% | 9%
CN1C(=O)S/C(=C/c2ccccc2OCc2ccc(C(=O)O)cc2)C1=O | -2%[15.4 µM] | -30 | -3% | -3 | -1% | 32µM*
Cc1ccc(S(=O)(=O)N2CCCC(C(=O)NC3CCCC3)C2)cc1Cl (centres undefined) | 9%[15.4 µM] | -84* | 13% | 1 | 2% | 7%
COc1ccc(OC)c(/C=C2\S/C(=N/NC(=O)c3ccc4ccccc4c3)NC2=O)c1 | 24%[15.4 µM] | -19 | -1% | -3 | -4% | 4%
Cc1ccc(/C=N/NC(=O)c2ccoc2C)o1 | 12% | 6 | 3% | -1 | -1% | -2%
COc1ccc2[nH]c3c(N4CCc5ccccc5C4)ncnc3c2c1 | -1%[15.4 µM] | -21 | ? | 2 | -3% | -13%
COC(=O)CNC(=O)CNC(=O)Nc1ccccc1 | -9% | -2 | 1% | -4 | -1% | -8%
COc1ccnc2c1c(=O)n(Cc1cccc(Cl)c1)c(=O)n2C | 25% | -7 | 12% | 0 | -15% | -1%
CN(c1ccc(O)cc1)c1nc(O)c(C2=c3ccccc3=NC2=O)s1 | 7% | . | 2% | -3 | . | 14µM*
COc1ccc(NS(=O)(=O)c2cn(C)cn2)c(OC)c1 | 4% | -1 | -3% | 0 | 0% | 9%
O=C(CNC(=O)c1ccccc1F)NCCN1C(=O)S/C(=C\c2ccccc2Cl)C1=O | -38% | -4 | -1% | 1 | -2% | -4%
COc1ccc(CCNC2=C(Cl)C(=O)N(CCc3ccc(OC)c(OC)c3)C2=O)cc1OC | -5% | -74* | -9% | -1 | 1% | ?
